VP16 counter = VP16 counterscreen qHTS for inhibitors of ROR gamma transcriptional activity; Potency, µM (series often up to 53.6 µM), for the others: at the highest dose activity, negative = inhibition, most hits filed as inhibitors; Drosophila S2 Gal4-VP16 UAS-luciferase, luminescence, 20 h; 3.5% of 310,000 active; AID 2546, 2010;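 also: Gal4-VP16 expression switched on by copper sulfate through the metallothionein promoter; potency is read from the fitted curve at half-maximal effect; % is scaled to controls: 0 for no effect and ±100 for the full control effect; nearly all actives have a fitted effect of over 50% in size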
Giardia kill = Small Molecules that selectively kill Giardia lamblia: qHTS. Giardia lamblia trophozoite viability. activity change, % at 7.66 µM, hits read low. 0.15% of 340,000 active. AID 540267, 2011; in the data active = activity change below about -80%; inconclusive = between about -30% and that limit;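 also: parasites exposed to compound for two days anaerobically before the ATP read; % is scaled to controls: 0 for no effect and ±100 for the full control effect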
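ATP-content bioluminescence gauges trophozoite survival. Cells (100/well) receive compound and incubate anaerobically for 48 hrs at 37 deg C; detection reagent follows for 15-30 min at room temperature.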
p53 reactivation = qHTS assay for re-activators of p53 using a Luc reporter | Potency, µM (series often up to 92.2 µM), inactives show top-dose activity change, positive = activation, usual class: activators | H1299 p53-A138V BP100-luciferase reporter, luminescence, 24 h | 0.063% of 320,000 active | AID 504706, 2011; also: potency is read from the fitted curve at half-maximal effect; % of control where 0% means no effect; nearly all actives have a fitted effect of over 45% in size
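H1299 (p53-null), stable ts p53-A138V + BP100-Luc; 1000 cells/well, Opti-MEM/10% FBS; cpd 4 pt, 1:5; 24 h, 37 deg C, 5% CO2; detection reagent 10 min RT; luminescence.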
RORg inh = qHTS for inhibitors of ROR gamma transcriptional activity | Nuclear receptor ROR-gamma (Mus musculus), P51450 | Potency, µM (top dose mostly 53.6 µM), without a hit: top-dose activity change, negative = inhibition, most hits filed as inhibitors | Drosophila S2 Gal4-RORgamma UAS-luciferase reporter, 20 h | 5.4% of 310,000 active; also: potency is read from the fitted curve at half-maximal effect; % is scaled to controls: 0 for no effect and ±100 for the full control effect; nearly all actives have a fitted effect of over 60% in size
Target sequence (P51450 whole entry, looked up, the tested form may be a part): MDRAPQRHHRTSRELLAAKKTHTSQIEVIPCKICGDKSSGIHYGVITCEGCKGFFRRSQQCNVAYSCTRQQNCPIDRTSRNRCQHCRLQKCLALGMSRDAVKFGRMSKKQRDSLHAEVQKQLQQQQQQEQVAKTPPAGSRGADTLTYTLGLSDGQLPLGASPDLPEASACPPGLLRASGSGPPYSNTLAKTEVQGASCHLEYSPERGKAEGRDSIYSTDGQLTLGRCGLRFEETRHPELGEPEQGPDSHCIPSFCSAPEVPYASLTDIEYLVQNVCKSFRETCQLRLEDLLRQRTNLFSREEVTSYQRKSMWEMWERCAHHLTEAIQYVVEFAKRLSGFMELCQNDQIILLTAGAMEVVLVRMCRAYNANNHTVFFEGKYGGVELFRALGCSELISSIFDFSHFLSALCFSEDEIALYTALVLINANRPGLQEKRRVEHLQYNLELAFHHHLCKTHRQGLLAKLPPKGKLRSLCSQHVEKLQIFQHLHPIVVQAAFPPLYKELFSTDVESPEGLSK
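Luciferase reporter read in Schneider cells carrying Gal4-RORγ (mouse) and UAS-Photinus luciferase; cells given compound 1 h before 700 uM copper sulfate induction, then incubated 20 h at ambient temperature.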
ELG1 repair inh = qHTS screen for small molecules that inhibit ELG1-dependent DNA repair in human embryonic kidney (HEK293T) cells expressing luciferase-tagged ELG1. AID 504467, 2011. HEK293T ELG1-luciferase reporter, luminescence, 16 h; DNA damage induced by 5-fluorouridine. 2.3% of 330,000 active. Potency, µM (doses to about 46.1 µM), for inactives: top-dose activity change, negative = inhibition, actives largely listed as inhibitors; also: potency is read from the fitted curve at half-maximal effect; % is scaled to controls: 0 for no effect and ±100 for the full control effect; nearly all actives have a fitted effect of over 55% in size
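DMSO vehicle served as the neutral condition. Each well held 2,000 cells given 5-fluorouridine plus compound; after 16 hr at 37 °C/5% CO2, ONE-Glo was added and luciferase measured 30 min later.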
BRCA1 expr up = qHTS Assay to Identify Small Molecule Activators of BRCA1 Expression; MCF7-BRCA1-FFLuc reporter, luminescence, 48 h; response scale: scaled: vehicle 0%, 10 µM genistein 100%; Potency, µM (top dose mostly 46.1 µM), inactives show top-dose activation, actives largely listed as activators; 1.1% of 380,000 active; also: potency is read from the fitted curve at half-maximal effect; nearly all actives have a fitted effect of over 80% in size
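Luminescence from a BRCA1-driven firefly luciferase in MCF7 cells was read after 48 h compound exposure at 37 C. Data normalized against DMSO and a 10microM genistein activation control, then curve-fitted across the titration.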
* hit, by the source's call; [ ] = remark or other dose. Rows were chosen to be rich in hits. Some 7.6% of all compounds tested hit in one or more screens of this group. Unless noted, calls follow the shape of the dose curve; as a rule, active = well fitted curve in the direction sought with a large enough effect; inconclusive = small, poorly fitted or top-dose-only effect, or another doubt; inactive = no such curve, though single readings can be large; an effect the other way counts as inactive or inconclusive.

`CSc1cccc(NC(=S)N(CCCN2CCC(C)CC2)Cc2cccs2)c1` gave VP16 counter 7.8%[10 µM], Giardia kill -11.6, p53 reactivation 18.4%, RORg inh 12.6µM*, ELG1 repair inh -15.3% and BRCA1 expr up -41.4%.
For S=C(NCCc1ccccn1)NC1CCCCC1 the results were VP16 counter -90.3%, Giardia kill 5.1, p53 reactivation inconclusive, RORg inh 12.6µM*, ELG1 repair inh inconclusive and BRCA1 expr up 87.6%.
For Cc1ccc(NC(=O)c2nc[nH]c2C(=O)NCCN(CCNC(=O)c2[nH]cnc2C(=O)Nc2ccc(C)cc2)CCNC(=O)c2[nH]cnc2C(=O)Nc2ccc(C)cc2)cc1 the results were Giardia kill inconclusive, p53 reactivation 2.8%, ELG1 repair inh -12.6% and BRCA1 expr up -1.9%.
For OCCNC(=S)NC1CCCCC1 the results were VP16 counter 7.7%, Giardia kill -2.7, p53 reactivation 0.1%, RORg inh 8.1%, ELG1 repair inh 3.4% and BRCA1 expr up 2.3%.
COCCc1ncc(CN2CCC(C(=O)Nc3cccc(-c4cscn4)c3)CC2)cn1 was read as VP16 counter 1.2%, Giardia kill 13.9, p53 reactivation -5.4%, RORg inh -10.2%, ELG1 repair inh inconclusive and BRCA1 expr up -32.4%.
`Cc1nc2ccc(NC(=O)c3cccs3)cc2s1` gave VP16 counter 28.3%, Giardia kill -5.4, p53 reactivation inconclusive, RORg inh inconclusive, ELG1 repair inh inconclusive and BRCA1 expr up 6.31µM*.
Screening Cc1c(Cl)cccc1NC(=S)N=Nc1c(O)n(CN2CCOCC2)c2ccccc12 returned VP16 counter 5.01µM*, Giardia kill -14.5, p53 reactivation -6.3%, RORg inh 1.78µM*, ELG1 repair inh 18.9% and BRCA1 expr up -63.2%.
Screening CC(C)n1c(SCC(=O)Nc2ccccc2N2CCOCC2)nc2c1c(=O)n(C)c(=O)n2C returned VP16 counter -14.6%, Giardia kill 2.6, p53 reactivation -8.8%, RORg inh 21.2%, ELG1 repair inh inconclusive and BRCA1 expr up -42.8%.
For COc1ccc(CCNC(=O)c2c(C)nc3ccccn23)cc1 the results were VP16 counter -20.3%, Giardia kill -5.4, p53 reactivation -1.4%, RORg inh inconclusive, ELG1 repair inh inconclusive and BRCA1 expr up -6.6%.
`Cc1cccc(N=N/C(=C\O)C(=O)c2cccs2)c1` gave VP16 counter -7.8%, Giardia kill -5.4, p53 reactivation 16.2%, RORg inh 44.0%, ELG1 repair inh 20.6µM* and BRCA1 expr up -81.3%.
Screening O=C(N/N=C/c1ccc(O)c2ncccc12)c1cccc(Br)c1 returned VP16 counter inconclusive, Giardia kill 3.4, p53 reactivation 5.4%, RORg inh 15.8µM*, ELG1 repair inh inconclusive and BRCA1 expr up -80.5%.
COc1ccc(C(=S)NCS(=O)(=O)c2ccc(C)cc2)cc1 was read as VP16 counter inconclusive, Giardia kill 9.8, p53 reactivation 8.6%, RORg inh 15.8µM*, ELG1 repair inh -8.0% and BRCA1 expr up 6.2%.
COc1ccc(C(=O)NC(=S)Nc2ccc(NC(=O)c3ccco3)cc2)cc1[N+](=O)[O-] was read as VP16 counter inconclusive, Giardia kill 10.4, p53 reactivation -2.0%, RORg inh inconclusive, ELG1 repair inh inconclusive and BRCA1 expr up -2.5%.
O=C1CSC(c2ccc(Cl)c(Cl)c2)N1c1nccs1 (configuration not stated) was read as Giardia kill 1.9, p53 reactivation 1.0%, ELG1 repair inh inconclusive and BRCA1 expr up -36.1%.
For COc1ccccc1N1CCN(C(c2cccs2)C(C)NC(=O)C(=O)N2CCOCC2)CC1 (configuration not stated) the results were VP16 counter 3.8%, Giardia kill -13.3, p53 reactivation -1.5%, RORg inh 8.0%, ELG1 repair inh 3.4% and BRCA1 expr up 10.6%.
`O=C(SCc1c(O)c2ccccc2oc1=O)c1ccccc1` gave BRCA1 expr up -5.0%.
`O=C(CN1CCN(S(=O)(=O)c2ccc(F)cc2)CC1)N1CCOCC1` gave VP16 counter -1.7%, Giardia kill -9.4, p53 reactivation -5.9%, RORg inh -7.5%, ELG1 repair inh -0.3% and BRCA1 expr up 4.2%.
COc1ccccc1C(=O)Nc1nc2cc3c(cc2s1)OCCO3 was read as VP16 counter inconclusive, Giardia kill inconclusive, p53 reactivation 13.2%, RORg inh inconclusive, ELG1 repair inh inconclusive and BRCA1 expr up -45.0%.
Screening CCn1cc(C(=O)NCc2ccc(C)cc2)c(=O)c2cc(S(=O)(=O)N3CCC(C)CC3)ccc21 returned BRCA1 expr up 11.8%.
Cn1c(C(=O)N2CCC(C(=O)N3CCN(Cc4ccc5c(c4)OCO5)CC3)CC2)cc2sccc21 was read as VP16 counter inconclusive, Giardia kill -7.8, p53 reactivation -4.7%, RORg inh inconclusive, ELG1 repair inh 7.31µM* and BRCA1 expr up -25.9%.
CCN1C(=O)[C@H]2[C@@H](c3ccc(-c4ccc(F)cc4)c(OC)c3)N[C@@](CC(C)C)(C(=O)OC)[C@H]2C1=O was read as p53 reactivation -1.2% and ELG1 repair inh -9.1%.
`S=C(NCc1ccccn1)Nc1ccccc1Cl` gave VP16 counter inconclusive, Giardia kill 2.7, p53 reactivation 3.1%, RORg inh 10µM*, ELG1 repair inh inconclusive and BRCA1 expr up 50.2%.
Screening Cc1ccc(-c2nc(CSCC(=O)N3CCN(c4ccccn4)CC3)c(C)o2)cc1 returned VP16 counter inconclusive, Giardia kill -12.9, p53 reactivation 1.1%, RORg inh inconclusive, ELG1 repair inh 10.3µM* and BRCA1 expr up -34.5%.
Screening O=C(Nc1ncc(Cc2ccccc2Cl)s1)c1ccc([N+](=O)[O-])cc1 returned VP16 counter 2.82µM*, Giardia kill -27.9, p53 reactivation -5.3%, RORg inh 2µM*, ELG1 repair inh -38.1% and BRCA1 expr up 3.5%.
`C=CN1CCCC1=O` gave VP16 counter -3.3% and RORg inh 36.2%.

From PubChem BioAssay
